# Only some compounds are listed: those with a hit (about 10% of all), similar ones and a draw of the others.
# Luc counter = Kinase-Glo luciferase inhibition (counter-screen). Kinase-Glo luciferase, ATP luminescence, 8 min. Potency, µM (top dose mostly 38.3 µM), inactives show top-dose activity change, negative = inhibition, actives largely listed as inhibitors. actives 0.28% (n = 200,000). AID 1379; active means well fitted inhibition curve with a large enough effect; inconclusive means small, poorly fitted or top-dose-only effect; further: potency means the concentration at half of the fitted maximal effect; nearly all actives have a fitted effect of over 60% in size
#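 Recombinant Kinase-Glo luciferase, 10 uM ATP (linear range), luciferin; imidazole pH 7.2 / KCl / MgCl2 / Tween / BSA buffer; 8 min RT; luminescence.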
# HPGD inh = HPGD (human) dehydrogenase inhibition; AID 894; actives 4.3% (n = 150,000); Potency, µM, for the others: at the top dose activity change, negative = inhibition, actives largely listed as inhibitors; purified HPGD, NADH fluorescence kinetic, PGE2 substrate; P15428; further: potency means the concentration at half of the fitted maximal effect
# Target sequence (P15428 whole entry, looked up): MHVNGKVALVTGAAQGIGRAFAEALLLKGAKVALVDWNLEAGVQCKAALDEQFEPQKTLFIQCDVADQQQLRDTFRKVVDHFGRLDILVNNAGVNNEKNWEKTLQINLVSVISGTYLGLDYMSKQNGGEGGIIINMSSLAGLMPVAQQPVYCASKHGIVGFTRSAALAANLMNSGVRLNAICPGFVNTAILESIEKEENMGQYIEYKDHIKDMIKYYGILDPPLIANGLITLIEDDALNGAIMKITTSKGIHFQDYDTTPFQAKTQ
#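 NADH formation kinetics: reaction with 30 uM PGE2 and 1 mM NAD+ (final), 20 nM enzyme, Tris-HCl pH 8 with Tween 20, after 15 min compound preincubation at room temperature. Fluorescence change, last versus first of five reads.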
# PNC inhibitor = inhibitors of perinucleolar compartment assembly; PC3M PTB-GFP, PNC prevalence imaging, 16 h; hits give low values; activity change (PNC), negative = inhibition, % at 10 µM; actives 3.1% (n = 140,000);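 active means readout at or below -70, meaning at least 70% loss of cells showing the perinucleolar compartment, a nuclear body marking cancer cells; inconclusive means readout between -30 and a set limit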;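 further: plate controls were DMSO wells for no effect and camptothecin positive control wells for full effect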
#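 Compounds are pinned in duplicate onto adhered PC3M cells stably expressing GFP-tagged PTB and incubated 16 h at 37 C. Cells are then fixed, nuclei stained with Hoechst, and PNC-positive cells counted.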
# Lamin A splicing = modulators of lamin A splicing; HeLa LMNA splicing GFP/RFP minigene ratio, 48 h; Potency, µM (doses to about 46.1 µM), for the others: at the top dose ratio change, negative = inhibition, hits mostly inhibitors; actives 0.01% (n = 200,000); AID 1487; active means well fitted inhibition curve with a large enough effect in the signal ratio, with a control signal flat, not every such curve was filed as active; inconclusive means small, poorly fitted or top-dose-only effect, or effect the other way, or a change in a side signal; the % refers to the signal ratio; further: potency means the concentration at half of the fitted maximal effect
#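 S3 HeLa cells stably expressing lamin A-EGFP splicing minigene plus DsRed2, 600 cells/well, 48 h compound exposure at 37C. Laser-scanning cytometry; analysed as GFP (500-530 nm)/RFP (575-640 nm) total intensity ratio; 0.5% DMSO vehicle.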
# IMPase cell inh = cell-permeable inhibitors of inositol monophosphatase (IMPase). CHO-M1 cells, IP1 accumulation, HTRF TR-FRET ratio. inhibition (IP1 accumulation), % at 46.1 µM. 120,000 tested, under 10 active. AID 901; active means well fitted curve in the direction sought with a large enough effect in the signal ratio, not every such curve was filed as active; inconclusive means small, poorly fitted or top-dose-only effect, or a change in a side signal; inactive means no such curve, though single readings can be large or run the other way; the % refers to the signal ratio;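 further: cells stimulated with carbachol in lithium chloride buffer; plate controls were DMSO basal wells for no effect and reference inhibitor wells for full effect; higher means more IMPase inhibition seen as more IP1 and lower FRET ratio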
#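 Elevated IP1 in lysates lowers TR-FRET signal (665/620 ratio and 620 channel reported). Cells were CHO-M1, given carbachol (50 uM as added) plus 50mM LiCl, pH 7.4, 30 min, 37C; compounds titrated up to 46 uM; AC50 by Hill equation.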
# ALDH1A1 block = ALDH1A1 (human) enzyme inhibition; P00352; Purified ALDH1A1, NADH fluorescence, propionaldehyde substrate; Potency, µM (doses to about 75.3 µM), inactives show top-dose activity, negative = inhibition, actives largely listed as inhibitors; actives 7.3% (n = 220,000); AID 1030;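 further: potency means the concentration at half of the fitted maximal effect; plate controls were no enzyme wells and a reference inhibitor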
# Target sequence (P00352 whole entry, looked up): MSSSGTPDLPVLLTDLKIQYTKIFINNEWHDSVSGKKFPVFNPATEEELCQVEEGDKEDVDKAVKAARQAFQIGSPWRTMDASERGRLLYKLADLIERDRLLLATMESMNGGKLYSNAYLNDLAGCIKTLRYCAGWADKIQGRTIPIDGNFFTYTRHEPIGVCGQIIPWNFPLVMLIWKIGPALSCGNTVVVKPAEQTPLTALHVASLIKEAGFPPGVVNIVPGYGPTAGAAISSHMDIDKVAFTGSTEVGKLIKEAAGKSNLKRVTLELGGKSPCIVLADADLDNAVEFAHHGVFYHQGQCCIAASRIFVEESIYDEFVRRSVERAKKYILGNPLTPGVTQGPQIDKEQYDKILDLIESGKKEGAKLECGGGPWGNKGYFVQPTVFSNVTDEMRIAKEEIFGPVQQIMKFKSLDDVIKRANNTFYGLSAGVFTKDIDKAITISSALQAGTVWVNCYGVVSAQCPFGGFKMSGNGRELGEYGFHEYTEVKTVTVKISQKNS
# Starred values were filed as active, the others as inactive; ? = inconclusive; / = no result given; [ ] = another dose, or the depositor's remark. Unless noted, the call rests on the fitted dose curve; in most records, active means well fitted inhibition curve with a large enough effect (not every such curve was filed as active); inconclusive means small, poorly fitted or top-dose-only effect, or another doubt; inactive means no such curve, though single readings can be large or run the other way. Unless noted, on the % scale 0 is the no-effect control and ±100 the full control effect.
SMILES,Luc counter,HPGD inh,PNC inhibitor,Lamin A splicing,IMPase cell inh,ALDH1A1 block
Cc1cc(C)cc(NC(=S)N2CCN(c3ncccn3)CC2)c1,/,/,-24,-8%,9,-4%
CS(=O)(=O)N1CCCC(C(=O)NCCc2ccccc2)C1 (stereo not given),4%,-16%,-2,6%,6,-1%
O=C(COC(=O)C1CC(O)CN1S(=O)(=O)c1ccc(Cl)cc1)c1ccccc1 (stereo not given),0%,-18%,-5,-9%,-8,?
CCOc1cc(CNCCSc2nnnn2-c2ccccc2)cc(Cl)c1OC,/,/,/,5%[46 µM],/,/
COc1ccccc1N1CCN(C(c2cc3ccc(C)cc3[nH]c2=O)c2nnnn2C2CCCC2)CC1 (stereo not given),1%,-15%,?,5%,-1,25µM*
COC(=O)c1cc(-c2ccc3ccccc3c2)[nH]c(=O)c1C#N,-2%[7.66 µM],?,/,/,/,?
CCCCC/C=C\C/C=C\C/C=C\CCCCCCC(=O)NCC(=O)O,2%,-6%,/,/,/,3%
CCn1c(SCC(=O)Nc2sc3c(c2C(N)=O)CCC(C)C3)nnc1-c1ccco1 (stereo not given),1%,?,54,-14%,-1,22µM*
O=C(c1cc(-c2ccc(Cl)cc2Cl)on1)N1CCN(C(=O)c2ccco2)CC1,-1%,10µM*,-9,4%,6,2.8µM*
CCC1=C2CC[C@H]3C(=O)NC(=O)[C@H]3[C@H]2[C@@]2(Cc3ccccc3)C(=NCc3ccccc3)OC(=O)N2C1=O,1%,-9%,/,/,/,1%
COc1cc(/C(C)=N\NC(N)=S)cc(OC)c1OC,-1%,-4%,?,-2%,/,12%
O=C(c1ccc(-n2cnnn2)cc1)N1CCCCC1,2%,16µM*,35,3%,0,?
COc1ccc(Nc2nnc(SCC(=O)NC(=O)Nc3ccc4c(c3)OCCO4)s2)cc1,-2%,/,/,?,/,-10%
C/C(=N\NC(=O)C1(C)CC1(Br)Br)c1ccc(NC(=O)c2ccc(C)o2)cc1 (stereo not given),-2%,18µM*,-21,-18%,/,-3%
CCc1ccc(C(=O)Nc2ccc(S(=O)(=O)Nc3nc(C)cc(C)n3)cc2)o1,3%,-15%,-107*,10%,7,?
Cc1ccc(-c2nc(NC(=O)CSc3cc(C)c4ccccc4n3)ns2)cc1,-7%,13µM*,59,-4%,1,7%
CSCC[C@H](NC(=O)OC(C)(C)C)c1nnc(SCC(=O)Nc2ccc(C)cc2C)o1,-5%,-13%,-17,0%,-8,3%
CCn1c(N)c(C(=O)NCCCOC)sc1=S,6%,14µM*,?,-2%,-1,3.2µM*
CCn1c(CNc2ccc(OC)cc2)nnc1SCC(=O)Nc1ccc(F)cc1,0%,-4%,14,-1%,16,-3%
O=C(Nc1cc(F)ccc1F)c1ccc(CN2CC(=O)N3CCCCC3C2=O)cc1 (stereo not given),/,/,/,10%[46 µM],/,/
N#C/C(=C\c1ccc(OCc2ccc(C(=O)O)cc2)cc1)C(=O)N1CCOCC1,4%,14µM*,?,0%,/,-2%
CC(=O)N[C@H](Cc1ccc(O)cc1)C(=O)O,-3%[7.66 µM],-5%,/,/,/,-7%[13.5 µM]
COC(=O)c1ccc(OC(=O)c2ccccn2)cc1,-15%,-3%,-2,-3%,6,-6%
O=C(COc1ccccc1)NCCSCc1ccco1,5%,22µM*,?,-7%,0,?
C=CCOc1ccc(C2NC(=S)NC3=C2CCc2ccccc23)cc1 (stereo not given),/,/,/,/,/,1µM*
SMILES,Luc counter,HPGD inh,PNC inhibitor,Lamin A splicing,IMPase cell inh,ALDH1A1 block
CCc1ccc(CNC(=O)c2c(C)oc3ncn(CC(C)C)c(=O)c23)cc1,/,/,/,-22%[46 µM],/,/
O=C(CCSc1ccccc1)NCCSCc1ccco1,/,/,-24,-15%,3,11µM*
COCCN(CCOC)c1ncnc2c1c(-c1ccccc1)cn2-c1ccc(C)c(Cl)c1,/,/,/,-18%[46 µM],/,/
O=C(/C=C/c1ccccc1)c1ccc(O)cc1O,-21%,16µM*,/,/,/,?
Cc1ccccc1C(=O)N1CCN(c2ccc([N+](=O)[O-])c(N3CCOCC3)c2)CC1,-1%,-3%,-7,3%,-2,?
COc1cc(/C=C(\C#N)C(=O)N2CCOCC2)ccc1OCc1ccccc1,3%,/,/,/,/,-15%
CCCCNC(=O)/C(C#N)=C/c1ccc2c(c1)OCCO2,-1%,?,2,-10%,-9,6.3µM*
CCC(=O)N1c2ccccc2CC1C(=O)NCCc1ccc(SC)cc1 (stereo not given),/,/,/,-20%[46 µM],/,/
Cc1nc(NC(=S)NC(=O)c2cccs2)sc1C(=O)N(C)C,12%,22µM*,-20,26%,2,4.5µM*
Cc1nc(N2CCOCC2)c2nc(-c3ccccc3)n(CC3CCN(C)CC3)c2n1,-4%,?,/,/,/,?
Nc1c(-c2ccccc2)cnc2cc(-c3ccccc3)nn12,-20%,/,/,8%[46 µM],/,-7%
Oc1ccc(C2C(c3ccccc3)=NN=C(c3ccc(Cl)cc3)N2O)c(O)c1 (stereo not given),0%,-4%,-20,-6%,/,11µM*
COc1ccc(NS(=O)(=O)c2ccc3c(c2)[C@H]2C=CC[C@H]2[C@@H](c2ccc(C(=O)O)cc2)N3)cc1,/,/,/,/,3,/
C[C@H]1[C@H](O)[C@@H](C)C=CC=CC=CC=CC=CC=CC=C[C@H](O[C@@H]2O[C@@H](C)[C@H](O)[C@@H](N)[C@@H]2O)C[C@@H]2O[C@](O)(C[C@@H](O)C[C@@H](O)[C@@H](O)CC[C@@H](O)C[C@@H](O)CC(=O)O[C@H]1C)C[C@H](O)[C@H]2C(=O)O,-19%[7.66 µM],-2%,/,/,/,-18%[13.5 µM]
O=C(NNC(=O)c1cccnc1SCc1cccc([N+](=O)[O-])c1)c1ccc(F)cc1,3%,-8%,-87*,?,-8,-9%
CCOC(=O)c1cc(NC(=O)Nc2ccc(OC)c(OC)c2)c(C)nc1C,1%,-1%,-102*,-6%,-1,-4%
O=C(O)CN(CCN(CC(=O)O)CC(=O)O)CC(=O)O.[Cu],-4%[7.66 µM],1%,/,/,/,-2%[13.5 µM]
O=C(NCCc1ccccc1)c1cccc(Br)n1,0%[39.9 µM],-28%,/,/,/,-4%
CCc1nnc(NC(=O)CSc2nc(-c3ccc(F)cc3)cc(-c3ccccc3)c2C#N)s1,/,/,-5,-16%,-17,10µM*
Cc1ccccc1CNCCCSc1nnnn1C,/,/,/,11%[46 µM],/,/
CCN(CCCNC(=O)c1c(C)cc(=O)oc1C)c1cccc(C)c1,3%,-18%,9,-3%,2[1.84 µM],10µM*
O=C(NC1=NCCS1)C1COc2ccccc2O1 (stereo not given),7.9µM*,-7%,4,9%,?,-9%
N#CCCCS(=O)(=O)c1nnnn1-c1ccc(Br)cc1,1%,-10%,/,/,/,20µM*
COc1ccc(-c2nc3c(c4c2C[C@H](c2ccccc2)OC4)CN(C(=O)c2cc(I)ccc2F)CC3)c(C)c1,-6%[7.66 µM],-2%,/,?,/,1.1µM*
CCOc1ccccc1N/C(=C(/C(Cl)=C(Cl)Cl)[N+](=O)[O-])n1cncn1,-2%,-16%,10,0%,-5,20µM*
CNC(=S)N1CCc2ccccc2C1,2%,-14%,?,-2%,/,3%
CC(C)CC1=NN2C(=N)/C(=C\c3coc4ccccc4c3=O)C(=O)N=C2S1,0%,/,/,/,/,11µM*
CN(C)CCCN1c2ccccc2Sc2ccc(C(F)(F)F)cc21,-2%,-2%,-115*,?,20[20.6 µM],11%

# Screens from PubChem BioAssay.
